Results as given in PubChem BioAssay (NCATS).
Inconclusive results are not listed. Where a call stands in place of a potency, no number is given. Activity calls are given as the source filed them. Unless noted, the call rests on the fitted dose curve; in most records, active means well fitted curve in the direction sought with a large enough effect; inconclusive means small, poorly fitted or top-dose-only effect, or another doubt; inactive means no such curve, though single readings can be large; an effect the other way counts as inactive or inconclusive.

What was measured:
[1] = Cytotoxicity counterscreen for NFkB agonists and antagonists (AID 624476)
[2] = qHTS Assay for Identification of Small Molecule Agonists for NFkB Signaling Pathway. (AID 624478);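 further: compounds tested together with TNF alpha at its EC50 of 10 pM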
Procedure, shortened: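 Cells carrying an NFkB response element-driven beta-lactamase gene are co-treated with compound and 10 pM TNF alpha for 5 h, and reporter activity is then read as 460 and 530 nm fluorescence.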

[3] = qHTS Assay for Identification of Small Molecule Antagonists for NFkB Signaling Pathway. (AID 624479; calls by dose curve;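 further: pathway stimulated with TNF alpha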; further: potency means the concentration at half of the fitted maximal effect)
[4] = Cell Proliferation Assay against the TMD8 Cell Line (AID 651645); details: TMD8 DLBCL cell line proliferation/viability; at 46.1 µM (top of the series) unless noted;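 further: cells exposed to compound for 48 h before reading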
Procedure, shortened: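 TMD8 ABC DLBCL cells, 500 per well in phenol red-free RPMI with 5% FBS, were treated with compound by pin transfer and incubated 48 hours at 37C, 5% CO2. Viability was read by CellTiter-Glo luminescence, normalised to DMSO (100%) and 9.2 uM bortezomib (0%).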

[5] = Cell Proliferation Assay against the HBL1 Cell Line (AID 651646); details: HBL1 DLBCL cells; at 46.1 µM (top of the series) unless noted;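 further: cells exposed to compound for 48 h before reading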
Procedure, shortened: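 Luminescent ATP read-out (CellTiter-Glo) after 48 h compound exposure of HBL1 cells at 37 °C; percent activity was scaled between DMSO as 100% and 9.2 uM bortezomib (final) as 0%.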

[6] = Cell Proliferation Assay against the TMD8 Cell Line (Caspase readout at 8 hrs) (AID 651713)
Procedure, shortened: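 Percent activity derived from Caspase-Glo signal, DMSO set to 0% and bortezomib (9.2 uM final) to 100%. TMD8 cells were exposed to compound for 8 h in RPMI with 5% FBS.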

[7] = Cell Proliferation Assay against the TMD8 Cell Line (Caspase readout at 16 hrs) (AID 651712)
Procedure, shortened: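 Apoptotic response of TMD8 cells was judged from caspase 3/7 activation following a 16 hour compound incubation at 37 °C. Luminescent signal was converted to percent activity, with DMSO set as 0% and 9.2 uM final bortezomib as 100%.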

| SMILES | Potency [1] | outcome [2] | Potency [3] | viability (% of control) [4] [%] | viability, percent of control [5] [%] | Potency [6] | Potency [7] |
| --- | --- | --- | --- | --- | --- | --- | --- |
| COc1ccc(-c2ccc3c(N4CCOC[C@H]4C)nc(N4CCOC[C@H]4C)nc3n2)cc1CO | inactive | inactive | inactive | 25 | 57.8 | inactive | – |
| COc1ccc(CCN2CCN(CCCc3ccccc3)CC2)cc1OC | inactive | inactive | inactive | 83.9 | 85.9 | inactive | inactive |
| CNC(=O)c1ccc(C)c(-n2c(C)cc(OCc3ccc(F)cc3F)c(Br)c2=O)c1 | inactive | inactive | inactive | 53 | 44.5 | inactive | – |
| CCC(=O)N[C@H]1CC[C@H](C(=O)N(C)c2ccc(-c3nc4ccccc4o3)cc2)C1 | inactive | inactive | inactive | 77.3 | 74.7 | inactive | inactive |
| CS(=O)(=O)c1ccc(C(=O)Nc2ccc(Cl)c(-c3ccccn3)c2)c(Cl)c1 | inactive | inactive | inactive | 93.4 | 99.4 | inactive | inactive |
| O=c1[nH]c(-c2ccc(C(F)(F)F)cc2)nc2c1CSCC2 | inactive | inactive | inactive | 82.1 | 105 | inactive | inactive |
| COc1ccccc1[C@H](c1cccc2ccccc12)[C@@](C)(C#N)C(=O)N1CCC(c2cccc(C(F)(F)F)c2)CC1 | inactive | inactive | inactive | 83.6 | 95.2 | inactive | inactive |
| O=C(C=Cc1ccc(/C=C/C(=O)Nc2ccc(C3=NCCN3)cc2)cc1)Nc1ccc(C2=NCCN2)cc1 | inactive | inactive | inactive | 92.1 | 97.4 | inactive | inactive |
| CC(C)(N)C(=O)N[C@H](COCc1ccccc1)C(=O)N1CCC2(CC1)CN(S(C)(=O)=O)c1ccccc12 | inactive | inactive | inactive | 48.1 | 69.2 | inactive | inactive |
| CCCS(=O)(=O)Nc1ccc(F)c(C(=O)c2c[nH]c3ncc(Cl)cc23)c1F | inactive | inactive | 11.9 µM (active) | 68.5 | 70.6 | inactive | – |
| O=C(O)[C@@H](c1ccc(OCc2ccc3ccccc3n2)cc1)C1CCCC1 | inactive | inactive | inactive | 94.6 | 92.8 | inactive | inactive |
| CS(=O)(=O)c1cccc(CNc2nc(Nc3ccc4c(c3)CCC(=O)N4)ncc2C(F)(F)F)c1 | inactive | inactive | inactive | – | 120 | inactive | inactive |
